Hit rate of the full screen: of about 210,000 compounds, about 5,900 (2.8%) were called active. Another 5% or so got no clear call; they are omitted. The list comes from a sample in which actives are over-represented; it also holds similar structures and randomly drawn compounds. A number with no mark means an inactive call. Calls follow the shape of the dose curve; as a rule, active = well fitted activation curve with a large enough effect; inconclusive = small, poorly fitted or top-dose-only effect; inactive = no such curve, though single readings can be large or run the other way.
assay: qHTS Assay for Enhancers of SMN2 Splice Variant Expression; conditions: HEK293 SMN2-luciferase splicing reporter, luminescence, 30-36 h; series mostly up to 46.1 µM; activity change, positive = activation: at the top concentration; also: nearly all actives have a fitted effect of over 55% in size; as to activity change, positive = activation: % of control where 0% means no effect
Summary of the method: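 qHTS luciferase splicing reporter: luminescence rises when SMN2 exon 7 is included in transfected HEK293 cells. Compound exposure lasted 30-36 h at 37C, with 4.5 mM final sodium butyrate as control, followed by a ONE-Glo read.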
Potency is read from the fitted curve at half-maximal effect.

| Structure (SMILES) | activity change, positive = activation [%] | Potency |
| --- | --- | --- |
| CC(=O)Nc1ccccc1NC(=O)c1cc(C)cc(C)c1 | -2.07 |  |
| CC1=C(C(=O)Nc2ccccc2)C(c2ccc(C)cc2)n2nc(SCc3ccccc3C)nc2N1 (configuration not stated) | 6.65 |  |
| CCNC(=O)CSc1nc(-c2ccccc2)cs1 | 16.8 |  |
| COc1ccc(C(=O)Nc2sc(C)c(C)c2CN2CCOCC2)cc1 |  | 12.6 µM (active) |
| CCOc1ccc(CCNC(=O)c2csc3c2CCCCC3)cc1 | 10.9 |  |
| Cn1c(=NC(=O)CSCC(=O)N2CCOCC2)sc2ccccc21 | -1.7 |  |
| COc1ccc2oc(-c3cccc(NC(=O)CSc4ccc(Cl)cc4)c3)nc2c1 |  | 8.91 µM (active) |
| Cc1nn(C)cc1C(=O)NNC(=S)Nc1ccc(Cl)cc1 | 8.55 |  |
| Cc1oc2ccc(O)c(CN3CCCCC3)c2c1C(=O)Nc1cccc(C(F)(F)F)c1 | -3.24 |  |
| Cc1ccc(C)c(CN2C(=O)c3ccccc3S(=O)c3ccc(C(=O)N4CCOCC4)cc32)c1 (configuration not stated) | -1.41 |  |
| Cc1ccc(Nc2nnc(SCC(=O)c3cc4ccccc4o3)s2)cc1C |  | 12.6 µM (active) |
| CCc1nn(CC(=O)N2CCN(c3cccc(C(F)(F)F)c3)CC2)c(=O)c2cc3occc3n12 | 7.08 |  |
| Cc1cc(N/C=C\C(=O)c2ccc(Cl)c(Cl)c2)no1 | 10.9 |  |
| N#Cc1ccc(-c2cccs2)nc1SCc1ccc(Br)cc1 | 0.274 |  |
| Cc1ccc(NC(=O)CN2C(=O)CC(C)Sc3ccccc32)c(C)c1 (configuration not stated) | -2.75 |  |
| CCOc1ccccc1NC(=O)CSc1ncc(S(=O)(=O)c2ccc(C(C)(C)C)cc2)c(=O)[nH]1 | 2.47 |  |
| Cc1ccc(SCCC(=O)Nc2cc(C)on2)cc1 | -16.2 |  |
| CCOC(=O)c1c(-c2ccc(OC)cc2)oc2ccc(OCc3ccc(C(=O)OC)cc3)cc12 | -6.6 |  |
| Cc1ccc(-c2nc3ccccc3[nH]2)cc1NC(=O)c1sc2ccccc2c1Cl | -58.7 |  |
| Cc1ccc(Cl)cc1N(C)C(=O)Cn1nc(Cc2cccnc2)c2ccccc2c1=O | -1.29 |  |
| CCc1nn(CC(=O)N2CCN(c3ccc(Cl)cc3)CC2)c(=O)c2cc3occc3n12 | -8.33 |  |
| CC(=O)Nc1cccc(-c2csc(Nc3cccc(C)n3)n2)c1 |  | 10 µM (active) |
| CCc1cccc(OC2OC(CO)C(O)C(O)C2NC(C)=O)c1 (configuration not stated) | 26.1 |  |

| Structure (SMILES) | activity change, positive = activation [%] | Potency |
| --- | --- | --- |
| CCOC(=O)c1ccc(-c2ccc(/C=C(\C#N)C(=O)Nc3ccc(OCC)cc3)o2)cc1 | -11.3 |  |
| COCCNc1nc(N)c([N+](=O)[O-])c(NCCO)n1 | 19.4 |  |
| O=C(Nc1nnc(Cc2ccccc2)s1)c1cnccn1 | 22.7 |  |
| COC(=O)c1c(NC(=O)c2ccc(Cl)c(Cl)c2)sc2c1CCCC2 | -7.09 |  |
| CCCOc1cc(C)c(S(=O)(=O)n2nnc3ccccc32)cc1C | 13.9 |  |
| O=C(CSc1nnc(Nc2ccccc2)s1)Nc1cccnc1Cl | 5.82 |  |
| O=C(NNC(=S)Nc1ccc(Br)cc1Cl)c1ccco1 |  | 12.6 µM (active) |
| Cc1ccc(S(=O)(=O)N2CCc3cc(C(=O)Nc4ccc(Cl)cc4C)ccc32)cc1 | -7.76 |  |
| Cc1cc(-c2ccccc2)n2nc(-c3ccccc3)cc2n1 | -3.97 |  |
| CCOC(=O)c1c(NC(C)=O)c2c3c(sc2n1Cc1c(C)cc(C)cc1C)CCCC3 | -5.97 |  |
| c1ccc(-c2cn3cccnc3n2)cc1 | 5.81 |  |
| COc1cc2nc(NCC(C)c3ccccc3)n3nc(-c4ccccc4)nc3c2cc1OC (configuration not stated) | 23.7 |  |
| COc1ccc(CCn2cc3c(c2-c2ccc(Br)cc2)c(=O)n(C)c(=O)n3C)cc1OC | -0.506 |  |
| O=C(CSc1oc(-c2ccco2)nc1S(=O)(=O)c1ccc(Cl)cc1)c1ccccc1 | 11.5 |  |
| CC(C)=CCN1CCC2(CCc3ccccc32)CC1 | -7.89 |  |
| CCN1CCN(c2cc(C)c3cc(NC(=O)c4cc(Cl)ccc4OC)ccc3n2)CC1 | -12.2 |  |
| Cc1ccc(-c2csc(NC(=O)c3cccs3)n2)cc1 |  | 11.2 µM (active) |
| N#Cc1cccc(NC(=O)COC(=O)c2ccccc2C(=O)c2ccc(Cl)c([N+](=O)[O-])c2)c1 | -115 |  |
| O=C(O)c1ccc(NC(=O)c2cccs2)cc1 | -2.57 |  |
| Cn1ncc(Br)c1C(=O)NCc1cccs1 | 2.37 |  |
| CCOc1ccc(/C=N/Nc2nncc(-c3ccccc3)n2)cc1OC | -7.07 |  |
| COc1ccc(Nc2nc(-c3ccccc3)cs2)cc1 |  | 10 µM (active) |
| Cc1ccc(C(=O)NC2CCN(C(=O)N3CCOCC3)CC2)cc1 | -9.36 |  |

| Structure (SMILES) | activity change, positive = activation [%] | Potency |
| --- | --- | --- |
| COc1c(Cl)cc(C(=O)Nc2ccc(Cl)cn2)cc1Cl | 20.7 |  |
| O=C(NC1CC1)c1cccc(Br)c1 | -9.53 |  |
| O=C(NCc1cccs1)c1ccc2c(c1)ncn2C1CCCC1 | -4.28 |  |
| COc1cccc2sc(Nc3nc(C)c(C(C)=O)s3)nc12 |  | 7.94 µM (active) |
| COc1ccc(-c2noc(-c3cccc(OC)c3OC)n2)cc1OC |  | 12.6 µM (active) |
| O=C(NCCC1=CCCCC1)c1ccc2c(c1)N(Cc1ccccc1F)C(=O)c1ccccc1S2(=O)=O | 9.24 |  |
| CCc1cccc(NC(=O)CSc2nccn2C)c1 | 16.9 |  |
| O=C(CSc1ccsc1[N+](=O)[O-])N1CCCCC1 | 4.74 |  |
| COc1cccc(CNC(=O)CCC(=O)N2CC3CCCN3c3ccccc32)c1 (configuration not stated) | 5.39 |  |
| O=C(Nc1ccccc1)c1cccnc1Nc1ccccc1 | -22.9 |  |
| Cc1ccc(N/N=C2\COC(C)(C)CC2=O)cc1 |  | 11.2 µM (active) |
| CC(C)c1nc(-c2ccccn2)no1 | -5.04 |  |
| CC(C)(C)c1cnnn1-c1ccc([N+](=O)[O-])cc1 | 3.09 |  |
| Cc1ccccc1Nc1nnc(SCC(=O)c2cc3ccccc3o2)s1 | -3.61 |  |
| CC(C)Sc1oc(-c2cccs2)nc1S(=O)(=O)c1ccc(Cl)cc1 | 0.89 |  |
| Cc1ccc(Nc2nnc(SCc3ccccc3)s2)cc1 |  | 14.1 µM (active) |
| NC(=O)c1sc(-c2ccsc2)cc1N | 14.9 |  |
| CN(C)S(=O)(=O)c1ccc2oc(SCC(=O)Nc3ccccc3F)nc2c1 |  | 11.2 µM (active) |
| CCOC(=O)c1ccc(NC(=O)Cn2c(=O)n(-c3ccc(C)cc3)c(=O)c3c2cnn3C)cc1 | -2.66 |  |
| O=C(c1cccc2ccccc12)N1CCN(c2ccccc2F)CC1 | -6.5 |  |
| Cc1cc(C)c2nc(NC(=O)c3ccc4c(c3)OCO4)sc2c1 | 3.44 |  |
| COc1ccc(C2CC(c3cccs3)=Nc3ccccc3S2)cc1OC (configuration not stated) | -15.2 |  |
| CC(=O)Nc1ccn(Cc2c(F)cccc2Cl)n1 | 1.25 |  |

| Structure (SMILES) | activity change, positive = activation [%] | Potency |
| --- | --- | --- |
| N#CC(=C1CCCC1)c1nc(-c2ccc(Cl)cc2)cs1 | 37.8 |  |
| CSc1ccc(CCNC(=O)c2cnn(-c3ccccc3)c2-n2cccc2)cc1 | -6.66 |  |
| Cc1ccc(NC(=O)NC(=O)N(C2CCCCC2)S(=O)(=O)c2ccccc2)cc1 |  | 7.94 µM (active) |
| C=C(C)CSc1nnc(-c2ccc(C)cc2)n1N |  | 8.91 µM (active) |
| O=C(Nc1ccn(Cc2ccc(F)cc2)n1)c1ccncc1 | -62.6 |  |
| CCOC(=O)c1cn(Cc2cccc(C)c2)nn1 | 0.18 |  |
| COc1ccc(OC)c(-c2csc(-c3c(N)c(C(=O)c4ccccc4)n4ccccc34)n2)c1 | -0.921 |  |
| COC(=O)c1ccccc1NS(=O)(=O)c1ccc2c(c1)CCCN2C(C)=O | -4.36 |  |
| Cc1ccc2nc(COc3ccc(N(C)S(=O)(=O)c4ccccc4)cc3)cc(=O)n2c1 | -56.7 |  |
| NS(=O)(=O)c1cc(C(=O)NCCOc2ccccc2)c(Cl)cc1Cl | 5.16 |  |
| CCCCNC(=O)c1cc(-c2ccc(Cl)c(Cl)c2)on1 | 3.08 |  |
| COc1c2c(cc3occ(-c4ccc5c(c4)OCO5)c(=O)c13)OC(C)(C)C=C2 |  | 6.31 µM (active) |
| CCC1CCCCN1Cc1c(O)ccc2c(=O)c(Oc3ccccc3Cl)c(C(F)(F)F)oc12 (configuration not stated) | -6.73 |  |
| O=C(Cc1ccccc1)NC(=S)Nc1ccc(N2CCCCC2)cc1 | 1.23 |  |
| CCC(=O)NC(=S)Nc1ccc(NC(=O)c2ccco2)c(Cl)c1 | -1.02 |  |
| O=[N+]([O-])c1cc(Br)c(O)c(/C=N/Nc2nc3ccccc3s2)c1 | -60.1 |  |
| Cc1cc2nc(-c3ccc(NC(=O)c4cccnc4)cc3)oc2cc1C |  | 12.6 µM (active) |
| Cc1cc2c(=O)n(C)c(SCC(=O)c3cc4ccccc4o3)nc2s1 | -1.87 |  |
| Cc1ccn(-c2cccc(-n3ccc(C)n3)n2)n1 |  | 7.94 µM (active) |
| O=C(Nc1ccc(Cl)cn1)c1cnn2cccnc12 |  | 11.2 µM (active) |
| Cc1cccc(N2CCN(C(=O)c3oc(=O)c4ccccc4c3-c3ccccc3)CC2)c1C | -0.849 |  |
| Fc1cccc(-n2ncc3c2ncn2nc(-c4ccccc4Cl)nc32)c1 | 11.6 |  |
| COc1ccc2nc(NC(=O)[C@@H]3CCCN3C(=O)c3cccs3)sc2c1 | 2.5 |  |

| Structure (SMILES) | activity change, positive = activation [%] | Potency |
| --- | --- | --- |
| O=C(Cn1c(=O)n(Cc2ccccc2)c(=O)c2sc3ccccc3c21)Nc1ccccc1F | -17.9 |  |
| Fc1cc(F)c2nc(Nc3nc4c(F)cccc4s3)sc2c1 | -20.1 |  |
| CCOc1nc(-c2ccc(OC)cc2)ccc1-c1noc(-c2cc(OC)c(OC)c(OC)c2)n1 | -12.6 |  |
| COc1ccc(CCNC(=O)CCc2c(C)nc3c(c(C)nn3-c3ccc(C)c(C)c3)c2C)c(OC)c1OC | 10.6 |  |
| COc1ccc2nc(NC(=O)c3ccc(Br)s3)sc2c1 |  | 11.2 µM (active) |
| Cc1ccccc1NC(=O)Cn1c(=O)n(CCCCC(=O)NCc2ccccc2Cl)c(=O)c2ccccc21 | -3.56 |  |
| CCCC(=O)Nc1ccc2oc(-c3ccc(O)c(Br)c3)nc2c1 |  | 11.2 µM (active) |
| Cc1ccc(F)cc1NC(=O)c1ccc2c(c1)OCO2 | -18.3 |  |
| Cc1ccc(Cl)cc1N1CCN(C(=O)C2CCC(CNS(=O)(=O)c3cccs3)CC2)CC1 (configuration not stated) | -13.3 |  |
| CCOC(=O)c1cc2c(=O)n3ccccc3nc2n(CCCOC)c1=NC(=O)C(C)(C)Oc1ccc(Cl)cc1 | 9.26 |  |
| COc1ccc(-c2csc(NC(=O)COC(=O)Cc3ccc(Cl)cc3Cl)n2)cc1 |  | 11.2 µM (active) |
| O=C(NCCOc1ccccc1)c1ccccc1 |  | 12.6 µM (active) |
| COc1ccc(Nc2ncc(C(=O)Nc3cc(C)ccc3OC)c3ccccc23)cc1 | 3.77 |  |
| N#C/C(=C\c1ccccc1F)c1nc2ccccc2c(=O)[nH]1 | -1.96 |  |
| COc1ccc(-c2noc(CSc3nnc(-c4ccccc4)n3-c3ccc(F)cc3)n2)c(OC)c1 | 27.6 |  |
| Cc1ccc2nc(/C(C#N)=C/c3ccc(-c4ccc(C(=O)OC(C)C)cc4)o3)[nH]c2c1 |  | 11.2 µM (active) |
| N#Cc1c(NC(=O)C2CC(Cl)=CCC2C(=O)O)sc2c1CCCCC2 (configuration not stated) | -0.264 |  |
| Cc1nc2ccc(S(=O)(=O)NC(C(=O)NCc3ccccc3Cl)C(C)C)cc2s1 (configuration not stated) | 12.8 |  |
| Cc1cc(C)cc(NS(=O)(=O)c2ccc3[nH]cc(C(=O)N4CCCCC4)c(=O)c3c2)c1 | 0.685 |  |
| Cn1c(C(=O)N2CCC(C(=O)N3CCN(c4ccccc4)CC3)CC2)cc2sccc21 | 5.79 |  |

Reference: PubChem BioAssay AID1458 (National Center for Advancing Translational Sciences (NCATS), 2008)
